Laboratory results taken from PubChem BioAssay.
For some assays here: Results with a measured potency or affinity are listed apart. The list shows a part of the results. Activity calls are given as the source filed them.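 Rule for the calls, unless noted: active = compounds whose fluorescence signal differed from control wells by over 3 SD, either direction, in both duplicate plates; inactive = the rest.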

Tests used:
[1] = tested on: TRPC4 beta (transient receptor potential cation channel C4), mouse; assay: TRPC4 cation channel opening, retest – cell-based, Fluo4 calcium, HEK293 TRPC4beta/mu-opioid, duplicates, 10 µM, confirmation (AID 2426;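 active = fluorescence ratio normalized to control raised more than 50% in primary screen plus both repeat runs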;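 for activation: percent rise of integrated ratio over buffer wells lacking compound which define 0%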); settings: Fluo4 calcium fluorescence, at 10 µM; hits give high values
[2] = tested on: transient receptor potential cation channel C4 beta (TRPC4), mouse; assay: TRPC4 cation channel opening, second retest – cell-based, second round, Fluo4, HEK293 TRPC4beta/mu-opioid, 1 µM, confirmation (AID 2461;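 active = primary screen active and over 50% activation in each of two duplicate runs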); settings: Fluo4 calcium fluorescence, at 1 µM; hits give high values
[3] = tested on: TRPC4 (transient receptor potential cation channel C4 beta), mouse; assay: potentiation of DAMGO EC20 TRPC4 response – cell-based, second round, Fluo-4, HEK293 TRPC4beta/mu-opioid, 1 µM, confirmation (AID 2554;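 active = primary screen hit whose fluorescence ratio, in both repeats, exceeds the weak agonist control mean by 3 SD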); settings: DAMGO EC20, Fluo-4 calcium flux, at 1 µM; hits give high values
[4] = tested on: TRPC4 beta (transient receptor potential cation channel C4), mouse; assay: potentiation of DAMGO EC20 TRPC4 response – cell-based, Fluo-4, HEK293 TRPC4beta/mu-opioid, confirmation (AID 2555;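 active = primary screen hit whose calcium fluorescence ratio, in both repeats, exceeds the weak agonist control mean by 3 SD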); settings: DAMGO EC20, Fluo-4 calcium flux, at 10 µM; hits give high values
[5] = target: Short transient receptor potential channel 4 (Mus musculus) (UniProt Q9QUQ5); assay: blockers of DAMGO-evoked TRPC4 calcium flux – cell-based, Fluo4, HEK293 TRPC4beta/mu-opioid, confirmation (AID 2636;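 active = calcium signal cut by more than 3 SD below the full-agonist control yet still positive, in both repeats and the earlier primary screen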); settings: at 10 µM; hits give high values
Sequence of Short transient receptor potential channel 4 (Mus musculus) (Q9QUQ5 whole entry, looked up): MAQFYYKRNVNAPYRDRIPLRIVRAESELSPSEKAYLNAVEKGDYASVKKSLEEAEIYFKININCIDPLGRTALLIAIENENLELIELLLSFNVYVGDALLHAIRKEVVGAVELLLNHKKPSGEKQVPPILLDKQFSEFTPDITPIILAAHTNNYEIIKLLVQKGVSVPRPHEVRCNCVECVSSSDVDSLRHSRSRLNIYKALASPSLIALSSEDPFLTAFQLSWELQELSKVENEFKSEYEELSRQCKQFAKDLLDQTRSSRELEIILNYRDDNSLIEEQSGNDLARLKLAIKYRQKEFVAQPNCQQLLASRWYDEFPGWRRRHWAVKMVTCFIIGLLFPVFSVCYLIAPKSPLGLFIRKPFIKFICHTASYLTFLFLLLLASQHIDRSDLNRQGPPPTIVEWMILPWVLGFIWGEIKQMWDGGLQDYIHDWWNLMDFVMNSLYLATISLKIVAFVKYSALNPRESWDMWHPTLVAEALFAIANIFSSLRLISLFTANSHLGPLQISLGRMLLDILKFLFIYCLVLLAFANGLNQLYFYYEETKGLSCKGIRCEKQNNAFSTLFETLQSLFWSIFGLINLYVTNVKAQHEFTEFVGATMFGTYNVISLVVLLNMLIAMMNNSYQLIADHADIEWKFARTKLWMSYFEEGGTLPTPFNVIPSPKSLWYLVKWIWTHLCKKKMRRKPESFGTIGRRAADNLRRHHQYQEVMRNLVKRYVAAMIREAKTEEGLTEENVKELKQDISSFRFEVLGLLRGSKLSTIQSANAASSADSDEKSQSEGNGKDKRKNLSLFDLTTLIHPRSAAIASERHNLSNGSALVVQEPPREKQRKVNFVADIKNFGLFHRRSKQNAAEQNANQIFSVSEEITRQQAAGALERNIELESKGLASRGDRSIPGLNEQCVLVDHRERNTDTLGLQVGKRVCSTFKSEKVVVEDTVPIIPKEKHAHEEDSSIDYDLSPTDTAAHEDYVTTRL

[6] = target: Short transient receptor potential channel 4 (Mus musculus) (UniProt Q9QUQ5); assay: blockers of DAMGO-evoked TRPC4 calcium flux – cell-based, second round, Fluo4, HEK293 TRPC4beta/mu-opioid, 1 µM, confirmation (AID 2637;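 active = calcium signal ratio cut to more than 3 SD under the fully stimulated control mean yet still positive, in both repeats and the primary screen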;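 for inhibition: percent of integrated ratio relative to wells lacking test compound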); settings: at 1 µM; hits give high values
[7] = target: Short transient receptor potential channel 4 (Mus musculus) (UniProt Q9QUQ5); assay: potentiation of DAMGO-evoked TRPC4 calcium signal – cell-based, HEK293 TRPC4/mu-opioid, Fluo-4 calcium, EC20 DAMGO, dose response (AID 434941;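 active = earlier screen potentiator hit that boosts the TRPC4 ion channel at some dose, with a dose response; inactive = no potentiation, no dose response, or not a prior hit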;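 note: calcium entry triggered by an EC20 dose of DAMGO at the co-expressed mu-opioid receptor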)
[8] = target: Short transient receptor potential channel 6 (Mus musculus) (UniProt Q61143); assay: TRPC6 blockade by TRPC4 inhibitor hits – cell-based, HEK293, membrane potential dye, duplicate, selectivity assay for TRPC4 inhibitor project, confirmation (AID 434948;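 active = active in primary screen and both duplicates, each dropping signal beyond three positive-control SD with fluorescence still positive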); settings: HEK293 TRPC6, membrane potential dye fluorescence, at 10 µM, stimulated with maximal-effect acetylcholine; hits give high values
Sequence of Short transient receptor potential channel 6 (Mus musculus) (Q61143 whole entry, looked up): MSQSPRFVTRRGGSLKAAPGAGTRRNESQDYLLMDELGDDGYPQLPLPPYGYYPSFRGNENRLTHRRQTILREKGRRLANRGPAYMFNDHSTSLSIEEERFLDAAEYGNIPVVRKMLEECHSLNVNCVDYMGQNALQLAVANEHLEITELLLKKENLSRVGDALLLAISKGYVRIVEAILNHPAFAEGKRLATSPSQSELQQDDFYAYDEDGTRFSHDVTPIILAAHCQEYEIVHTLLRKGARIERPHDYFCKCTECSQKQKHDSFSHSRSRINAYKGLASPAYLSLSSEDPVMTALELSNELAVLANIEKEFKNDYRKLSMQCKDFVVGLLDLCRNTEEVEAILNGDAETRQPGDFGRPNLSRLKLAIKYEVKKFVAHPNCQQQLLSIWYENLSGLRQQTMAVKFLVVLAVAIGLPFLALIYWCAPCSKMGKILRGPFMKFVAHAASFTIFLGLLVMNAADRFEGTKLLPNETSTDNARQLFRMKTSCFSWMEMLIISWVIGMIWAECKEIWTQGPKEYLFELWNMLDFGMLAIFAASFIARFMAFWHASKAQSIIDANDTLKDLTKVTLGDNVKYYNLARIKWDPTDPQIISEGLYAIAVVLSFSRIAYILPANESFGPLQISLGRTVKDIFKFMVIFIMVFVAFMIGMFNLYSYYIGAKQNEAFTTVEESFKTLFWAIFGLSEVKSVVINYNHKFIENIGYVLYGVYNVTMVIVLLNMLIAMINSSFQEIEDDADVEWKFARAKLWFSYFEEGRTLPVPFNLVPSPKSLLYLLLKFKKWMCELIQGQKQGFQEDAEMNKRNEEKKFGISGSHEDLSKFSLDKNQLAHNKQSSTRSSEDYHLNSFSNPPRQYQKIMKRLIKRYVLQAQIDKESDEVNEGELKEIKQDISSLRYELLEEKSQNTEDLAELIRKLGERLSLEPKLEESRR

[9] = target: Short transient receptor potential channel 6 (Mus musculus) (UniProt Q61143); assay: TRPC6 opening by TRPC4 activator hits – cell-based, HEK293, membrane potential dye, duplicate, selectivity assay for TRPC4 activator project, confirmation (AID 434950;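 active = membrane potential signal rise above negative control mean plus 3 SD in both duplicates, also active in the earlier TRPC4 screen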;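 for activation: 0% = buffer only wells and 100% = acetylcholine maximal-effect wells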); settings: HEK293 TRPC6, membrane potential fluorescence, at 10 µM; activation: hits give high values; outcome: activation
[10] = target: Short transient receptor potential channel 6 (Mus musculus) (UniProt Q61143); assay: positive modulators of mouse TRPC6 channel – HEK293 cells, membrane potential dye, duplicate, selectivity assay for TRPC4 potentiator project, confirmation (AID 434952;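 active = compound raising the membrane signal above positive-control mean plus 3 SD in both repeats, and a primary screen hit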); settings: HEK293 TRPC6, membrane potential dye fluorescence, at 10 µM, maximal acetylcholine added after compound; hits give high values
[11] = target: Short transient receptor potential channel 4 (Mus musculus) (UniProt Q9QUQ5); assay: calcium flux activators in TRPC4/5HT1a cells, counter-screen for TRPC4 activator project, cell-based, second counter screen, HEK293 TRPC4/5HT1a, Fluo-4 (AID 434977;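 active = calcium signal rise above buffer-control mean plus 5 SD in both duplicates, and also a hit in the primary screen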;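 for activation: plate controls were assay buffer for no effect and maximal serotonin response for full effect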); settings: Fluo-4 calcium flux, at 10 µM; hits give high values
[12] = serotonin-gated TRPC4 signal block – cell-based, second counter screen, HEK293 TRPC4/5HT1a, Fluo-4, counter-screen for TRPC4 inhibitor project, confirmation (AID 434978;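 active = primary screen active whose calcium signal fell more than 3 SD beyond the full-serotonin control mean in both duplicate plates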;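 for outcome: serotonin given first at submaximal then at maximal dose after compound preincubation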); settings: Fluo-4 calcium flux, at 10 µM, serotonin added to trigger calcium flux; hits give high values
[13] = tested on: TRPC4 (mouse), co-expressed with 5HT1a in HEK293; assay: enhancement of serotonin-evoked TRPC4 response – cell-based, second counter screen, HEK293 TRPC4/5HT1a, Fluo-4, counter-screen for TRPC4 potentiator project, confirmation (AID 434979;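 active = signal rise over 3 SD above mean of control wells given weak agonist, in both repeats and first screen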); settings: Fluo-4 calcium flux, at 10 µM, serotonin added at its EC20 dose; hits give high values
[14] = nonspecific calcium rise without TRPC4 – cell-based, HEK293 mu-opioid receptor line, counter-screen for TRPC4 activator project, confirmation (AID 449723;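 active = hit in primary screen, with calcium signal over 5 SD above buffer well mean in both duplicates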;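 note: counter screen cells carry the mu-opioid receptor alone and lack TRPC4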); settings: HEK293 mu-opioid cells, Fluo-4 calcium fluorescence, at 10 µM; hits give high values
[15] = nonspecific potentiation of DAMGO calcium response – cell-based, HEK293 mu-opioid receptor line, counter-screen for TRPC4 allosteric potentiator project, confirmation (AID 449724;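 active = calcium signal rise more than 3 SD above the low-dose agonist control mean, in both duplicate plates and the primary screen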); settings: HEK293 mu-opioid receptor cells, Fluo-4 calcium flux, at 10 µM, compound added before EC20 DAMGO stimulus; hits give high values
[16] = nonspecific flux increase, KCNQ1-free cells – parental CHO cells, counter-screen for KCNQ1 potentiator project (AID 493006;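 active = duplicate-averaged activation above buffer control mean plus 5 SD of those controls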); settings: parental CHO-K1 cells, FluxOR thallium flux, at 10 µM; hits give high values
[17] = target: Potassium voltage-gated channel subfamily KQT member 1 (Homo sapiens) (UniProt P51787); assay: enhancement of KCNQ1 channel thallium flux – FluxOR thallium flux, CHO cells, duplicates, confirmation (AID 493007;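 active = potentiation averaged over duplicate wells exceeding buffer-only control mean by more than 3 SD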;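 note: cells depolarized by a potassium plus thallium sulfate stimulus after compound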); settings: KCNQ1 cell line, FluxOR thallium flux fluorescence, at 10 µM; hits give high values, % of reference activator effect, buffer zero
Sequence of Potassium voltage-gated channel subfamily KQT member 1 (Homo sapiens) (P51787 whole entry, looked up): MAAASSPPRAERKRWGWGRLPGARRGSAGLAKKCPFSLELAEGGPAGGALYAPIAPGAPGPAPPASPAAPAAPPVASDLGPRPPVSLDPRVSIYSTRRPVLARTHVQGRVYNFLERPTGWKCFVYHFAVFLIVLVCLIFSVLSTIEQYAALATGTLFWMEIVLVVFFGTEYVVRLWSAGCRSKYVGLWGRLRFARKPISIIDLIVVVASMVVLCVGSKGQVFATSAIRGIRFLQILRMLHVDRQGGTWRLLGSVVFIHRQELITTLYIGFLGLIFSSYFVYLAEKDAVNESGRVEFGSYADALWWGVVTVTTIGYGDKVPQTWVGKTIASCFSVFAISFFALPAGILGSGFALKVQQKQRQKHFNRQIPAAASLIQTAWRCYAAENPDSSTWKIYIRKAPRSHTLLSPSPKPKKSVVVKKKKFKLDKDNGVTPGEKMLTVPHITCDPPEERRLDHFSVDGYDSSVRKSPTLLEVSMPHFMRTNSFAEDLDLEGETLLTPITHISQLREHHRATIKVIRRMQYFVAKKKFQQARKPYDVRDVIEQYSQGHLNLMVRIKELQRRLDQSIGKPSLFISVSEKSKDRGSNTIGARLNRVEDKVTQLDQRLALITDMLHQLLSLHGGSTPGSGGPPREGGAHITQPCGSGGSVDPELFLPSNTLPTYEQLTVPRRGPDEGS

[18] = target: Potassium voltage-gated channel subfamily KQT member 2 (Rattus norvegicus) (UniProt O88943); assay: KCNQ2 thallium flux enhancement – KCNQ2-CHO-K1 cells, selectivity assay for KCNQ1 potentiator project (AID 493009;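 active = mean duplicate potentiation above the buffer control mean plus 5 SD of buffer wells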;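 note: assay conditions were tuned for KCNQ1 rather than KCNQ2 modulators; signal is max minus min fluorescence divided by baseline after thallium stimulus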); settings: FluxOR thallium flux fluorescence, at 10 µM; hits give high values, scaled: buffer 0, activator control 100
Sequence of Potassium voltage-gated channel subfamily KQT member 2 (Rattus norvegicus) (O88943 whole entry, looked up): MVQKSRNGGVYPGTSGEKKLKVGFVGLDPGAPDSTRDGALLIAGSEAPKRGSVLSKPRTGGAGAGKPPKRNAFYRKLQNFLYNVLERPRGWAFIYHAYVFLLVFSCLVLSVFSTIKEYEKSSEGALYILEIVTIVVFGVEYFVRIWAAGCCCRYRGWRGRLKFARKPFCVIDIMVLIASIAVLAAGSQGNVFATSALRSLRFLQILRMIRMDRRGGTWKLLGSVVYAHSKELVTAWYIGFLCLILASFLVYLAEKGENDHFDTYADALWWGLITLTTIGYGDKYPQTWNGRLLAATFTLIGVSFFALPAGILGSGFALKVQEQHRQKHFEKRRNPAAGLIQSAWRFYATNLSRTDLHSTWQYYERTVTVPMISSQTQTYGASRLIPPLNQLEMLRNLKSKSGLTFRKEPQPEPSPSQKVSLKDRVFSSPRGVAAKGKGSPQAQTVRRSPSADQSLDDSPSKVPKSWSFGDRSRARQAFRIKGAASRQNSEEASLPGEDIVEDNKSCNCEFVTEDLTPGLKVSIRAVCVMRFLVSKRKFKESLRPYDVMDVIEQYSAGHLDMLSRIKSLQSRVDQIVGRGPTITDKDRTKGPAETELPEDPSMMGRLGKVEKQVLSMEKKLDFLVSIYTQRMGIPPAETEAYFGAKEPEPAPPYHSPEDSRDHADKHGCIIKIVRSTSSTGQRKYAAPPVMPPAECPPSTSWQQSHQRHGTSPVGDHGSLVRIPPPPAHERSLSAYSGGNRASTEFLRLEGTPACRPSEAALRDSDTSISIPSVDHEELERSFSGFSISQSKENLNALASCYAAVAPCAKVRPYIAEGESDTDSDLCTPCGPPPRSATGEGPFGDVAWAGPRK

[19] = target: Potassium voltage-gated channel subfamily KQT member 1 (Homo sapiens) (UniProt P51787); assay: KCNQ1 activators by electrophysiology – IonWorks patch clamp, KCNQ1-CHO cells, orthogonal assay for KCNQ1 potentiator project, confirmation (AID 493184;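 active = current rise at least 3 SD above the untreated control mean in each of two repeat wells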); settings: automated patch clamp current, at 10 µM; hits give high values
[20] = target: Short transient receptor potential channel 4 (Mus musculus) (UniProt Q9QUQ5); assay: DAMGO-gated TRPC4 membrane potential modulation – cell-based, second specificity screen, HEK293 TRPC4/mu-opioid, selectivity assay for TRPC6 inhibitor project, confirmation (AID 2776); settings: HEK293 TRPC4/MOR, membrane potential dye fluorescence, at 10 µM, channel activated by saturating DAMGO dose; hits give high values
[21] = tested on: transient receptor potential cation channel C4 (TRPC4), mouse; assay: membrane potential change in TRPC4 cells – cell-based, HEK293 TRPC4/mu-opioid, membrane potential dye, selectivity assay for TRPC6 inhibitor project, confirmation (AID 2777;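 active = rise or fall in signal beyond 3 SD of buffer-only wells in both replicate plates, either sign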;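 note: integrated kinetic ratio of fluorescence range over baseline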); settings: membrane potential fluorescence, at 10 µM
[22] = parental HEK293 depolarization signal interference – cell-based, second counter screen, counter-screen for TRPC6 inhibitor project, confirmation (AID 2779;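 active = membrane potential signal moving either way by over 3 SD of the maximum-effect control, in both duplicate plates, meaning non-specific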); settings: parental HEK293 membrane potential dye fluorescence; at 10 µM; maximal acetylcholine challenge after compound addition
[23] = nonspecific voltage dye signal in HEK293 – cell-based, parental HEK293, counter-screen for TRPC6 inhibitor project, confirmation (AID 2780;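 active = membrane potential signal shifting up or down by more than 3 SD of buffer-only wells, on both duplicate plates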;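 for membrane potential signal change: plate controls were buffer EC0 wells for no effect and acetylcholine ECmax wells for full effect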); settings: parental HEK293 membrane potential dye fluorescence; at 10 µM
[24] = target: Short transient receptor potential channel 6 (Mus musculus) (UniProt Q61143); assay: blockers of TRPC6 cation channel activity – HEK293 cells, membrane potential dye, duplicate, confirmation (AID 488960;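 active = fluorescence ratio falls more than 5 SD below the full-stimulation control mean, in both duplicate runs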;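 for inhibition: integrated fluorescence ratio of peak minus minimum over baseline after agonist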); settings: ACh-evoked depolarization, at 10 µM; hits give high values
[25] = target: Potassium voltage-gated channel subfamily KQT member 1 (Homo sapiens) (UniProt P51787); assay: blockers of human KCNQ1 channel – cell-based, Tl flux, duplicate, confirmation (AID 588353;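 active = primary screen active, with duplicate mean exceeding buffer control mean plus 3 SD of buffer wells, cut at about 28% in these data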;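 note: 0% = buffer control ratio and 100% = XE991 inhibitor control ratio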); settings: KCNQ1 cell line, FluxOR thallium flux fluorescence, at 10 µM, hits give high values
[26] = nonspecific activity in CHO-K1 cells without KCNQ1 – parental CHO cells, Tl flux, counter-screen for KCNQ1 inhibitor project (AID 588366;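 active = mean of duplicate thallium-flux fluorescence ratios in parental host cells more than 5 SD below the buffer control mean, cut at about 0.38 in these data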;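 note: ratio is peak minus minimum fluorescence divided by baseline fluorescence; actives read low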); settings: parental CHO-K1, FluxOR thallium flux fluorescence ratio; at 10 µM; hits give low values; zero means no signal rise above baseline
[27] = target: Potassium voltage-gated channel subfamily KQT member 2 (Rattus norvegicus) (UniProt O88943); assay: block of rat KCNQ2 potassium channel – cell-based, selectivity assay for KCNQ1 inhibitor project (AID 651746;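 active = mean percent inhibition of the KCNQ2 thallium signal more than 5 SD above the buffer-only control wells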;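 note: 0% = buffer control wells and 100% = XE-991 inhibitor control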); settings: KCNQ2 cells, FluxOR thallium flux fluorescence, at 10 µM; hits give high values
[28] = target: Potassium voltage-gated channel subfamily E member 1 (Homo sapiens) + Potassium voltage-gated channel subfamily KQT member 1 (Homo sapiens) (UniProt P15382+P51787); assay: block of human IKs channel complex – CHO-K1 cells, thallium flux, FluxOR, selectivity assay for KCNQ1 inhibitor project (AID 652147;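 active = mean percent inhibition of duplicate wells above the buffer-only control mean plus 3 SD of those controls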); settings: KCNQ1/KCNE1 cells, FluxOR thallium flux fluorescence, at 10 µM; hits give high values
Sequence of Potassium voltage-gated channel subfamily E member 1 (Homo sapiens) + Potassium voltage-gated channel subfamily KQT member 1 (Homo sapiens) (P51787 whole entry, looked up): as the sequence (P51787 whole entry, looked up) above

[29] = target: Short transient receptor potential channel 6 (Mus musculus) (UniProt Q61143); assay: mouse TRPC6 channel activators, confirmation, HEK293 cells, membrane potential dye, duplicate (AID 488961;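 active = ratio signal rise beyond 5 SD above unstimulated control wells' mean, seen in both duplicate runs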); settings: HEK293-TRPC6 membrane potential dye fluorescence, FDSS, at 10 µM; hits give high values
[30] = target: Short transient receptor potential channel 4 (Mus musculus) (UniProt Q9QUQ5); assay: block of DAMGO-driven TRPC4 calcium entry – cell-based, HEK293 TRPC4/mu-opioid, Fluo-4 calcium, dose response (AID 434942;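 active = primary screen inhibitor hit that blocks the TRPC4 channel at some tested dose, yielding a dose curve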)

Cc1cc(NCc2ccccc2)nc2ccccc12
active: activation [1] 95% | inhibition [8] 53.5% | activation [11] 5.93% | inhibition [12] 26.2%
inactive: outcome [2] | outcome [3] | outcome [4] | outcome [5] | outcome [6] | outcome [7] | outcome [9] | outcome [10] | outcome [13] | outcome [14] | outcome [15] | outcome [16] | outcome [17] | outcome [18] | outcome [19]

O=C(C[n+]1cc2ccccc2c2ccccc21)c1ccccc1
active: activation [1] 212% | inhibition [5] 94% | inhibition [8] 29.5% | activation [11] 27.6% | inhibition [12] 33.5%
inactive: outcome [2] | outcome [3] | outcome [4] | outcome [6] | outcome [7] | outcome [9] | outcome [10] | outcome [13] | outcome [14] | outcome [15]

Cc1ccccc1Nc1nc(NCc2ccco2)c2ccccc2n1
inactive: outcome [1] | outcome [2] | outcome [3] | outcome [4] | outcome [5] | outcome [7] | outcome [9] | outcome [10] | outcome [11] | outcome [13] | outcome [14] | outcome [15]
active: inhibition [6] 41% | inhibition [8] 43.5% | inhibition [12] 36.9%

CC(C)(C)NCc1cc(Br)ccc1OC1CCCC1
active: inhibition [20] 36% | activity change, negative = inhibition [21] 74.6% | signal change vs control [22] 5% | membrane potential signal change [23] 38.4% | inhibition [24] 123%

C[C@H](NC(=O)OC(C)(C)C)c1nnc(SCC(=O)Nc2ccc(Br)cc2)o1
inactive: outcome [20] | outcome [21] | outcome [22] | outcome [24]
active: membrane potential signal change [23] 0.29%

CCCc1cc(=S)n2c([nH]c3ccccc32)c1C#N
inactive: outcome [20] | outcome [22] | fluorescence ratio (Tl flux) [26] 0.394 | outcome [28]
active: activity change, negative = inhibition [21] 33.6% | membrane potential signal change [23] 22.1% | inhibition [24] 51.5% | inhibition [25] 80.5% | inhibition [27] 91.3%

Cc1cc(Nc2ccc(N3CCOCC3)cc2)c2cccc(C)c2n1
active: inhibition [20] 59% | activity change, negative = inhibition [21] -24.1% | signal change vs control [22] 26.5% | membrane potential signal change [23] -362%
inactive: outcome [24] | outcome [29]

CCOC(=O)c1c(NC(=O)COC(=O)Cc2c[nH]c3ccccc23)sc(C(=O)N(C)C)c1C
inactive: outcome [2] | outcome [5] | outcome [6] | outcome [30] | outcome [8] | outcome [10] | outcome [12] | outcome [14] | outcome [15]
active: activation [1] 194% | potentiation [3] 15% | potentiation [4] 55% | activation [9] 46% | activation [11] 107% | potentiation [13] 60%

CCN(CC)CCn1c2ccc(Cl)cc2c2nc(C)sc21
inactive: outcome [21] | outcome [22] | outcome [29]
active: inhibition [20] 57.5% | membrane potential signal change [23] -267% | inhibition [24] 49.7%

CCOC(=O)N1CCN(C(=O)c2ccc3c(c2)N(Cc2ccc(C)cc2)CCS3)CC1
inactive: outcome [20] | outcome [23] | outcome [24] | outcome [29]
active: activity change, negative = inhibition [21] 0.69% | signal change vs control [22] 307%

CCCCc1cc(O)c(CCCC)c(O)c1
inactive: outcome [2] | outcome [3] | outcome [5] | outcome [6] | outcome [30] | outcome [8] | outcome [9] | outcome [10] | outcome [12] | outcome [13] | outcome [15]
active: activation [1] 63% | potentiation [4] 14% | activation [11] 44.6% | activation [14] 34.5%
